These results are taken from PubChem BioAssay.

The nature of test [1]: Her2 expression decrease, cell viability multiplex – SKBR3 breast tumor cells, AlphaScreen, ATP viability, primary screen (AID 461;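 active = Her2 level under about 52% in both replicate screens, with viability over 70% of control, limit read from the data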;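 as to Her2 level: lower value means less Her2 protein in the cells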;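 as to viability: percent of carrier control wells set as 100% viability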). The conditions noted are these: SKBR3 Her2 protein level, 18-24 h, measured here: SKBR3 viability, ATP luminescence, at 10 µM. On the technique in general: Bead proximity is the source of the signal in Alpha formats.
The target in test [2] is Receptor tyrosine-protein kinase erbB-2 (Homo sapiens) (UniProt P04626). Described as above. The conditions noted are these: 18-24 h, at 10 µM, stronger effect = lower value.
Test [3] in a line: reduced viability of SK-BR-3 breast cancer cells – cell-based, 24 h, human, pilot screen (AID 572;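 active = viability at or below 10% of carrier control in both of two separate runs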;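 also: compound exposure lasted between 18 and 24 h rather than exactly 24 h; 100% = carrier-treated control wells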). The note with it: SK-BR-3 viability, CellTiter-Glo luminescence, at 10 µM, stronger effect = lower value.
Test [4] is described as follows: HUVEC growth inhibition – cell-based, human, primary screen (AID 575;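 active = viability at or below 30% in both replicate assays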;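 also: 100% = median of untreated cell wells with 0.1% DMSO on each plate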). The conditions noted are these: HUVEC proliferation, CellTiter-Glo luminescence, 72 h; at 10 µM; stronger effect = lower value. In general terms: ATP-based viability assays read luminescence as a measure of living cells.
Test [5] can be described thus: H69AR cell proliferation blockers – human, duplicate replicates, primary screen (AID 580;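 active = viability at or under a set limit in both replicates, limit being median viability minus 3 SD, cut at about 48% in these data, passing the limit was not always enough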;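 also: 100% = mean luminescence of untreated wells and 0% = no signal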). The conditions noted are these: H69AR lung tumor cells viability, ATP luminescence, 72 h; at 10 µM; stronger effect = lower value.
Test [6] in a line: MRP1 drug-resistance reversers in H69AR cells – cell-based, doxorubicin co-treatment, pilot screen (AID 601;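 active = viability loss from added drug above about 55%, and viability with drug at most 40%, in both replicates, limit read from the data, passing the limit was not always enough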). The conditions noted are these: CellTiter-Glo, 72 h, at 10 µM; for differential viability (reversal): stronger effect = higher value.
A short description of test [7]: yeast transport mutant growth inhibition pilot in 384-well plates, post-Golgi transport modulator project (AID 636; in the data active = inhibition above about 31%). The conditions noted are these: absorbance 615 nm, about 18 h, stronger effect = higher value.
Test [8] can be described thus: growth suppression of yeast trafficking mutant, preliminary HTS, modulators of trafficking downstream of Golgi apparatus project, 1536-format plate, OD 615 nm (AID 637; in the data active = inhibition above about 30%). The conditions noted are these: yeast transport mutant growth, absorbance 615 nm, 18 h; stronger effect = higher value.
Test [9] is described as follows: S. cerevisiae growth inhibition in permissive medium (OD615), pilot counter-assay for S. cerevisiae lifespan shortening project, permissive growth control (AID 705;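 active = growth inhibition above 25% in both replicates, a cutoff set 3 SD above the mean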). The note with it: OD615, 24 h, at 10 µM, stronger effect = higher value.
Test [10] is described as follows: S. cerevisiae growth inhibition in restrictive medium, OD615, pilot screen, restrictive growth control, yeast lifespan reduction project (AID 706;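 active = growth inhibition above a set limit, 3 SD over mean compound inhibition, in both replicates, cut at about 43% in these data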;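 also: modified DeaD lifespan yeast strain shifted to restrictive glucose medium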). The note with it: OD615, 48 h, at 10 µM, stronger effect = higher value.
Test [11] can be described thus: doxorubicin toxicity protection in MRP-1 cells – H69AR cells, CellTiter-Glo, duplicate, MRP-1 activator project, pilot screen (AID 807).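 Also: compound pretreatment 18-22 h then 72 h combined with doxorubicin; 0% = doxorubicin alone and 100% = vehicle without doxorubicin.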 The conditions noted are these: H69AR viability with doxorubicin, CellTiter-Glo luminescence; at 10 µM; stronger effect = higher value.
Test [12] is described as follows: viability of HCT116 without oncogenic beta-catenin – human colon tumor cells, pilot screen (AID 823;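 active = cell viability at or below a set limit in both duplicate runs, the limit being the all-compound median minus 4 SD, cut at about 23% in these data, passing the limit was not always enough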;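 also: 0% = wells killed by 20 µM Hyamine and 100% = untreated DMSO cell wells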). The conditions noted are these: HCT116 beta-catenin knockout viability, CellTiter-Glo, 60 h; at 10 µM; stronger effect = lower value.
Test [13] in a line: viability of PTEN-null HCT116 cells – cell-based, HCT116 clonal line, CellTiter-Glo, pilot screen (AID 824;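 active = viability at or below 27.92% in each of two runs, the all-compound median minus 4 SD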;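 also: 0% = 20 µM Hyamine control and 100% = vehicle cell control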). The conditions noted are these: HCT116 PTEN-deleted viability, 60 h, at 10 µM, stronger effect = lower value.
Test [14] in a line: RAM pathway blockade in budding yeast – dse1pr::URA3 reporter, 5-FOA selection, pilot screen (AID 869;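 active = inhibition over a set limit, the all-compound mean plus 3 SD, in both replicate runs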;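 also: 0% = DMSO wells with no growth and 100% = 10 µM 1-NA-PP1 with full growth; RAM network block rescues cells from 5-FOA so hits raise OD615 growth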). The conditions noted are these: S. cerevisiae dse1pr::URA3 5-FOA growth, OD615, 2 d; at 10 µM; stronger effect = higher value; strain carries analog-sensitive mutant Cbk1 kinase.
Test [15] is described as follows: RAM signaling pathway blockade in yeast – S. cerevisiae, Pdr1DBD-CYC8 efflux-inhibited sensitized strain, primary screen (AID 1298;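 active = RAM network inhibition above 8.4% in each of two replicates, 3 SD over the compound average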;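 also: 0% = DMSO untreated cells without growth and 100% = 10 µM 1-NA-PP1 full growth; higher means more yeast growth rescued from 5-FOA killing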). The conditions noted are these: S. cerevisiae cbk1-as DSE1-URA3 strain, 5-FOA growth OD615, 2 d; at 50 µM; stronger effect = higher value.
Setting [16] is: H69AR cells + 2 uM doxorubicin, measured here: viability with 2 uM doxorubicin, stronger effect = lower value.
[17] abbreviates: H69AR cells, compound alone cytotoxicity.

Inconclusive results are not listed. Calls of active or inactive are those of the source.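 The calls were made as follows, unless noted: active = viability increase at or above a cutoff of the median across tested compounds plus 3 SD (cut at about 8.5% in these data, passing the limit was not always enough); inconclusive = some gains above the cutoff, reason not given; inactive = the rest.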

Chain of Receptor tyrosine-protein kinase erbB-2 (Homo sapiens) (P04626 whole entry, looked up): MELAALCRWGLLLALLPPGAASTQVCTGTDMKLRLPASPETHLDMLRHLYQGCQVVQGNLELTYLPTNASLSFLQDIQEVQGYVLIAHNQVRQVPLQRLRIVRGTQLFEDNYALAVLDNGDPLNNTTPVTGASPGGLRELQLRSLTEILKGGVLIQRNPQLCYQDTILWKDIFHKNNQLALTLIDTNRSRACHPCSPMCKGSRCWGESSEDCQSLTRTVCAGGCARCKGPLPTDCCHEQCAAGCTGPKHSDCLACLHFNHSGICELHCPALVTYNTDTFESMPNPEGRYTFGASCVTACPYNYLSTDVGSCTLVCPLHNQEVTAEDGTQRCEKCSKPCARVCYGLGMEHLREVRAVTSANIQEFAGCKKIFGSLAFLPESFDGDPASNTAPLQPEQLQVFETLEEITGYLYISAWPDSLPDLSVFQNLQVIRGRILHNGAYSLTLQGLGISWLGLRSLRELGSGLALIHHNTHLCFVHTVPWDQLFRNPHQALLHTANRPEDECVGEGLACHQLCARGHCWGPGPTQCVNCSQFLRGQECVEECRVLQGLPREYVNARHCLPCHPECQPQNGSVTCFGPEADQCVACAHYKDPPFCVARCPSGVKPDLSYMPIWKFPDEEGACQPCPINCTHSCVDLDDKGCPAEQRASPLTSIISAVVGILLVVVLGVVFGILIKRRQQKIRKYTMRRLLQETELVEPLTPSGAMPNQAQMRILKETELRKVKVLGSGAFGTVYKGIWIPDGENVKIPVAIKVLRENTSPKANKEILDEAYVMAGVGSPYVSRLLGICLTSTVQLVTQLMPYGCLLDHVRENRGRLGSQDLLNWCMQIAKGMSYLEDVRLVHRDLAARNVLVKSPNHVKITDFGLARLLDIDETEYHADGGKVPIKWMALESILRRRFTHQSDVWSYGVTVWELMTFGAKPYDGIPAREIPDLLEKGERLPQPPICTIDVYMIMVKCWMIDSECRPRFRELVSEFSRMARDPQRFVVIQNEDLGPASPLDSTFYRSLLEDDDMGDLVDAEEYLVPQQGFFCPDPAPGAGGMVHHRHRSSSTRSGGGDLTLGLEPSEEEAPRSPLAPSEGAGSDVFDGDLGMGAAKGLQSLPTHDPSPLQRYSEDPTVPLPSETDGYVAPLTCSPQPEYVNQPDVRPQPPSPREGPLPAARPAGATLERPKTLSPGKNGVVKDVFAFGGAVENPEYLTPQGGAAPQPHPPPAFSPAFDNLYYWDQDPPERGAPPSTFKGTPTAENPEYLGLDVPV

In general, viability refers to a read-out of living cells in per cent, often relative to untreated cells. A word on the inhibition: it is the drop in the measured response relative to a control, in per cent. As to `COc1ccc(OC)c(NC(=O)c2cn(C)c(=O)c3cc(OC)c(OC)cc23)c1`, the viability in test [1] is 104%; in [3], 104% (inactive); in test [4], 97.2% (inactive); in [5], 93.8% (inactive); in [6] (setting [16]), 88.1%; in test [6] (setting [17]) it was 93.8%. Further, the viability in [12] is 99.6% (inactive); in test [13], 96.7% (inactive). Besides, in test [2], the Her2 level is 104% (inactive). In addition, the differential viability (reversal) in test [6] (H69AR cells + 2 uM doxorubicin) was 5.68% (inactive). Moreover, the inhibition in test [7] is -0.41% (inactive); in [8], 28.7% (inactive); in test [14], 0.435% (inactive). Further, the growth inhibition in [9] was -17.3% (inactive); in [10] it was -19.3% (inactive). Moreover, the viability increase in [11] was -4.55% (inactive). Moreover, the RAM network inhibition in test [15] is 3.89% (inactive).

`COC(=O)CCC(=O)Nc1ccc(OC)cc1`: the viability was 104% in [1]; 104% (inactive) in test [3]; 121% (inactive) in test [4]; 85.1% (inactive) in [5]; 98.3% in [6] (setting [16]); 85.1% in test [6] (setting [17]). The results for the viability in [12] and in [13] were 98.6% (inactive) and 101% (inactive), respectively. Besides, the Her2 level in test [2] was 84% (inactive). Besides, in test [6] (H69AR cells + 2 uM doxorubicin), the differential viability (reversal) is -13.2% (inactive). Also, the inhibition is -6.22% (inactive) in [7], 0.98% (inactive) in [8] and 0.605% (inactive) in test [14]. In addition, the growth inhibition is -2.88% (inactive) in test [9] and -6.16% (inactive) in [10]. Also, the viability increase in [11] is -1.06% (inactive). The RAM network inhibition in test [15] was 2.52% (inactive).

On to `CCCN(CCC)CCNC(=O)c1cc2c(=O)n(C)c3ccccc3c2n1C`, for which the viability was 89% in test [1]; 89% (inactive) in [3]; 57.5% (inactive) in [4]; 77.1% (inactive) in [5]; 64% in [6] (setting [16]); 77.1% in test [6] (setting [17]). Further, the viability in [12] was 69.6% (inactive); in [13], 73.4% (inactive). For the same molecule, in test [2], the Her2 level was 98.5% (inactive). Moreover, the differential viability (reversal) in test [6] (H69AR cells + 2 uM doxorubicin) was 13% (inactive). In addition, the inhibition in [7] was -2.53% (inactive); in [8] it was 1.67% (inactive); in test [14], 1.12% (inactive). Also, the growth inhibition is 6.58% (inactive) in [9] and 1.31% (inactive) in [10]. For the same molecule, in [11], the viability increase is -6.19% (inactive). In addition, the RAM network inhibition in test [15] is 0.57% (inactive).

For `CC(=O)c1ccc(OCC(O)CN2CCN(Cc3ccc4c(c3)OCO4)CC2)cc1` (stereo not given), the viability in test [1] was 102%; in test [3], 102% (inactive); in test [4], 101% (inactive); in test [5], 88.7% (inactive); in test [6] (setting [16]), 90.8%; in test [6] (setting [17]) it was 88.7%. Besides, the viability in [12] is 102% (inactive); in [13], 92.4% (inactive). Further, the Her2 level in test [2] is 102% (inactive). Further, the differential viability (reversal) in test [6] (H69AR cells + 2 uM doxorubicin) is -2.19% (inactive). Further, the inhibition in [7] is -6.13% (inactive); in test [8], 2.5% (inactive); in test [14], 1.67% (inactive). Also, the results for the growth inhibition in test [9] and in test [10] were -5.95% (inactive) and -5.68% (inactive), respectively. Moreover, in test [11], the viability increase was -0.65% (inactive). Further, the RAM network inhibition in [15] is 1.31% (inactive).

With `CCCCOCCCNC(=O)COc1ccccc1`, the viability in test [1] was 103%; in test [3], 103% (inactive); in test [4], 102% (inactive); in test [5], 94.1% (inactive); in test [6] (setting [16]), 96.4%; in test [6] (setting [17]), 94.1%. The results for the viability in test [12] and in test [13] were 94.5% (inactive) and 97.5% (inactive), respectively. Besides, the Her2 level in [2] is 104% (inactive). In test [6] (H69AR cells + 2 uM doxorubicin), the differential viability (reversal) was -2.32% (inactive). The values for the inhibition in test [7], in test [8] and in test [14] were -5.54% (inactive), -2.46% (inactive) and 0.215% (inactive), respectively. For the same molecule, the results for the growth inhibition in test [9] and in [10] were -2.82% (inactive) and -5.04% (inactive), respectively. Also, the viability increase in test [11] was -1.43% (inactive). In test [15], the RAM network inhibition is -0.62% (inactive).
